# Only some compounds are listed: those with a hit (about 6.3% of all), similar ones and a draw of the others.
# tim10-1 inh: inhibits growth of tim10-1 mutant yeast; S. cerevisiae tim10-1 ts strain growth, BacTiter-Glo, 24 h; inhibition, % at 20 µM; 2.2% of 330,000 active; AID 463190;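 active = inhibition of at least 40%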;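 also: mutant grown at 25 °C; 0% = DMSO wells with yeast and 100% = wells holding no yeast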
# Mdm2 MdmX PPI: human Mdm2/MdmX binding inhibition; SaOS-2 split-luciferase Mdm2/MdmX complementation, luminescence; inhibition, % at 8 µM; 3% of 330,000 active; AID 485346; O15151+Q00987;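 active = inhibition of at least 50% at 8 µM in the primary screen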
# Target sequence (O15151 whole entry, looked up): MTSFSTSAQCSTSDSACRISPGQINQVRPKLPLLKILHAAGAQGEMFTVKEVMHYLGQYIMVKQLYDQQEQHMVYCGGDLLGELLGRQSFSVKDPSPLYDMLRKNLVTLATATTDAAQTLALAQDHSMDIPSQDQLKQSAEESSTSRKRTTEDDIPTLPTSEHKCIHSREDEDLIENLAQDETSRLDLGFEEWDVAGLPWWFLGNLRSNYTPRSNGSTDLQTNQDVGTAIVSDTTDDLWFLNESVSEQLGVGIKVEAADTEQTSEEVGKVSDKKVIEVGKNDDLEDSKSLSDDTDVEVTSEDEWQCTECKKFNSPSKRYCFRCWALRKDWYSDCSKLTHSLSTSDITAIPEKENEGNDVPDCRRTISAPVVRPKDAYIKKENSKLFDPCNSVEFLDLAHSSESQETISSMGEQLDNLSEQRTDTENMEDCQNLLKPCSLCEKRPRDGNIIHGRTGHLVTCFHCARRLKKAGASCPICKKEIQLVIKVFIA
# Target sequence (Q00987 whole entry, looked up): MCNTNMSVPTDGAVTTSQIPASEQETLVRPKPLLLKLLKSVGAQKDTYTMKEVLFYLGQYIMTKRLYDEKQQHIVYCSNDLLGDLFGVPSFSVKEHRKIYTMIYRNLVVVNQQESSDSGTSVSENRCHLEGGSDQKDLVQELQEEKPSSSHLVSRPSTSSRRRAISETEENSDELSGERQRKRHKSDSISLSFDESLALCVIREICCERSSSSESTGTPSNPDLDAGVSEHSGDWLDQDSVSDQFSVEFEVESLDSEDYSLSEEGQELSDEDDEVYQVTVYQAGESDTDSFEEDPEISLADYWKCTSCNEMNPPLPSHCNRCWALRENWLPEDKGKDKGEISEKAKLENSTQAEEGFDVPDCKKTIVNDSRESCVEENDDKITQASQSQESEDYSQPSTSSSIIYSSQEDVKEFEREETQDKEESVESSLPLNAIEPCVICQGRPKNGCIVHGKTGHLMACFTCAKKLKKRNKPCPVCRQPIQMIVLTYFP
# tim23-1 inh: inhibits growth of tim23-1 mutant yeast; S. cerevisiae tim23-1 growth, BacTiter-Glo luminescence, 24 h; inhibition, % at 20 µM; 1.3% of 330,000 active; AID 463212;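 active = growth inhibition of the mutant yeast at or above 50%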;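 also: temperature-sensitive mutant grown at 25 °C; plate controls were DMSO-treated mutant yeast for no effect and medium wells lacking yeast for full effect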
# TIM10 inh: growth inhibitors of TIM10 yeast strain; S. cerevisiae TIM10 strain growth, BacTiter-Glo luminescence, 24 h; inhibition, % at 10 µM; 1.4% of 330,000 active;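 active = inhibition of 40% or more at the single tested concentration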;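 also: wild-type TIM10 isogenic control strain grown at permissive 25 °C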
# MPTP block: permeability transition pore inhibition; isolated mouse mitochondria, Ca2+ swelling absorbance, 30 min; inhibition, % at 10 µM; 1.4% of 360,000 active;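 active = inhibition of 50% or more, scaled per plate between neutral and stimulator controls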;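 also: 0% = DMSO wells given calcium and 100% = 1 mM EGTA wells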
# tim10-1 conf: tim10-1 yeast growth inhibition, confirmed | S. cerevisiae tim10-1 ts strain growth, BacTiter-Glo, 24 h | inhibition, % at 20 µM | shares compounds with tim10-1 inh | 56% of 7,400 active | AID 463213;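 active = inhibition of yeast growth at or above a set limit in either of two repeat tests at 20 µM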;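 also: tim10-1 mutant grown at permissive 25 °C to find synthetic lethal compounds; 0% = DMSO yeast wells and 100% = medium wells without yeast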
# Active calls of the source: *; . = no result shown.
SMILES,tim10-1 inh,Mdm2 MdmX PPI,tim23-1 inh,TIM10 inh,MPTP block,tim10-1 conf
COc1ccc(-n2cc(-c3ccccc3)nc2SC)cc1,37,-115,47,37,0,.
Cc1ccc(C)c(NC(=S)N2CCC(C(=O)c3ccc(F)cc3)CC2)c1,.,.,.,.,0,.
Cc1ccc(C(=O)NC2CCc3ccccc3C2=O)cc1 (stereo unspecified),22,-61,24,5,6,.
Cc1ccc(C(c2c(C)[nH][nH]c2=O)c2c(C)[nH][nH]c2=O)cc1,42*,18,20,11,-1,30
COc1ccc(N2CCN(C(=O)c3cn(C4CCCC4)c(=O)c4c3c3ccccc3n4C)CC2)cc1,20,6,-2,31,0,.
O=C1c2ccccc2CCC12OC2c1ccc([N+](=O)[O-])cc1 (stereo unspecified),.,.,.,.,0,.
COCCNC(=O)C1(C)CCCN(C(=O)c2ccco2)C1 (stereo unspecified),.,.,.,.,1,.
CC(C)(C)c1ccc(/C=C(\C#N)C(=O)NCCN2CCOCC2)cc1,40*,17,43,32,1,33*
O=S(=O)(NCCSc1ccccc1)c1ccc2c(c1)OCCO2,41*,27,36,5,-2,24
COC(=O)CC/C(O)=C1\C(=O)CC(C)(C)CC1=Nc1ccccc1OC,32,14,18,19,-2,.
CC[n+]1c(C)sc2c(C)cc(C)cc21,42*,0,29,24,1,34*
CC1(C)CN=c2s/c(=C\c3ccc(Cl)cc3)c(=O)n2C1,41*,-30,19,20,2,27
Cc1nc2sccn2c(=O)c1S(=O)(=O)N1CCN(c2ccccc2F)CC1,.,.,.,.,0,.
CC(C)OC(=O)c1cccnc1SCC(=O)N(C)c1ccccc1,34,14,33,30,0,.
COc1ccc(/C=C(\NC(=O)c2ccccc2)C(=O)N/N=C/c2sccc2C)cc1,51*,-29,-1,19,1,2
OC[C@@H]1CN(Cc2ccncc2)C[C@H](n2cnc3c(NCc4ccco4)ncnc32)O1,.,.,.,.,0,.
Cc1ccc(S(=O)(=O)N2CCCCC2CCNC(=O)C(=O)NCc2ccco2)cc1 (stereo unspecified),42*,37,37,1,0,13
CCn1ccnc1CN1CCc2c([nH]c3ccccc23)C1C(C)(C)C (stereo unspecified),47*,14,34,35,-2,29
Cc1ccc(NC(=O)CN2C(=O)S/C(=C\c3cccn3-c3cccc(C(=O)O)c3)C2=O)cc1C,-20,3,-24,4,1,.
O=C(Nc1ccc(F)cc1)c1cc(S(=O)(=O)N2CCCCC2)ccc1F,42*,23,17,8,-2,9
Cc1cccc(N2C(=O)CN(Cc3cccs3)C2=S)c1,42*,22,45,33,0,25
COc1ccc(-c2cc(-c3ccccc3)c(C#N)c(SCC(=O)Nc3ncc(C)s3)n2)cc1,42*,27,21,10,4,19
CC(=O)Nc1cccc(Oc2nc(C(F)(F)F)nc3ccccc23)c1,18,34,33,29,0,.
Cc1cc(C(=O)Cn2nc(C(=O)O)c3ccccc3c2=O)c(C)n1-c1ccccc1,42*,48,30,19,1,18
Cc1c(CN(C)C(=O)C2CCC(=O)N(Cc3ccccc3F)C2)[nH]c2ccccc12 (stereo unspecified),.,.,.,.,2,.
SMILES,tim10-1 inh,Mdm2 MdmX PPI,tim23-1 inh,TIM10 inh,MPTP block,tim10-1 conf
CC(NC(=O)CSc1ncccn1)c1ccc(Cl)cc1Cl (stereo unspecified),27,-10,17,2,0,.
CN(C)c1ccc(CN(C(=O)c2cc3ccccc3oc2=O)C2CCS(=O)(=O)C2)cc1 (stereo unspecified),-3,-57,5,-7,-2,.
C[C@H](CO)N1C[C@H](C)[C@H](CN(C)S(=O)(=O)c2ccccc2F)OCc2cnnn2CCCC1=O,.,.,.,.,0,.
C=C(C)CNC(=S)N/N=C1\CCCCc2ccccc21,55*,17,40,35,1,41*
CC1(C(=O)NS(=O)(=O)Cc2ccccc2)CCN1C(=O)CCc1ccccc1 (stereo unspecified),.,.,.,.,0,.
COc1cccc(C(=O)c2ccccc2C(=O)O)c1,.,.,.,.,0,.
O=C(Oc1ccccc1O)c1cccc2ccccc12,47*,0,43,21,0,34*
O=C(Nc1ccc2c(c1)OCCO2)C1c2ccccc2OCC(=O)N1CCc1ccccc1 (stereo unspecified),.,.,.,.,-2,.
CNC(=O)c1[nH]cnc1C(=O)Nc1ccc(Cl)cc1,-4,33,21,20,0,.
Cc1cccc(NC2=C/C(=N/S(=O)(=O)c3cccs3)c3ccccc3C2=O)c1,.,.,.,.,7,.
CN1OC[C@@H]2CN(Cc3ccccc3)[C@H](c3cccc(-c4ccccc4)c3)C[C@@H]21,.,.,.,.,-2,.
COc1cccc(CNC(=O)CCCn2nc(C)c3c(C)n(-c4ccc(C)cc4)nc3c2=O)c1OC,45*,14,32,16,-1,14
O/N=C(\c1ccc(Cl)cc1Cl)c1ncc(C(F)(F)F)cc1Cl,40,35,27,39,8,50*
COc1ccccc1-c1cc(C(F)(F)F)c(C#N)c(=O)[nH]1,3,-6,7,3,0,.
CC(=O)N1CCN(c2cc(N3CCc4ccccc4C3)c(F)cc2[N+](=O)[O-])CC1,52*,14,43,25,-1,32*
CC(=O)NC(=S)Nc1cccc([N+](=O)[O-])c1,3,7,3,0,-1,.
Cc1ccsc1CN1CC(=O)N(c2c(C)cccc2C)C1=S,45*,-9,39,24,2,36*
O=C1CC(N2CCC(Cc3ccccc3)CC2)C(=O)N1CCc1ccccc1 (stereo unspecified),46*,23,37,32,0,4
COc1cc2c(cc1OC)C1=NC(=O)CN1C(SCc1ccccc1C)=N2,41*,29,24,13,16,24
O=S1(=O)C[C@H](N2CCN(CCO)CC2)[C@@H](COCc2ccccc2)N1,.,.,.,.,-3,.
C/C(=C\C(=O)c1ccccc1)NNc1nc2ccccc2s1,55*,-22,34,34,2,39*
Cc1nn(Cc2ccc(Cl)cc2)c(C)c1NC(=O)c1ccc([N+](=O)[O-])cc1,53*,19,40,16,1,41*
Cc1ccc(SCCNC(=S)Nc2ccc(C)cc2C)cc1,44*,13,32,24,8,17
CCOC(=O)c1csc(N/N=C2\CCc3ccccc32)n1,30,2,28,19,0,.
O=C1C2C3CCCC3=C3CCCC3C2C(=O)N1c1ccc(Cl)cc1 (stereo unspecified),42*,-16,39,16,-2,31*
CCCN1C(=O)S/C(=C/c2ccc(N3CCOCC3)o2)C1=O,41*,-20,32,23,3,38*
COc1ccccc1-c1cccc2nccn12,.,.,.,.,-1,.
O=C(Cc1ccc(Cl)cc1)NCC(=O)N1CCC2(CC1)NCCc1[nH]cnc12,.,.,.,.,-1,.

# From PubChem BioAssay
